Source: PubChem
ASM inhibitor: inhibitors of human secretory acid sphingomyelinase | P17405 | placental ASM, HMU-PC fluorogenic substrate, 60 min | Potency, µM (highest dose often 57.5 µM), for the others: at the highest dose activity change, negative = inhibition, usual class: inhibitors | actives 0.006% (n = 340,000) | AID 504937; also: potency is read from the fitted curve at half-maximal effect
Target sequence (P17405 47-631 limits assumed): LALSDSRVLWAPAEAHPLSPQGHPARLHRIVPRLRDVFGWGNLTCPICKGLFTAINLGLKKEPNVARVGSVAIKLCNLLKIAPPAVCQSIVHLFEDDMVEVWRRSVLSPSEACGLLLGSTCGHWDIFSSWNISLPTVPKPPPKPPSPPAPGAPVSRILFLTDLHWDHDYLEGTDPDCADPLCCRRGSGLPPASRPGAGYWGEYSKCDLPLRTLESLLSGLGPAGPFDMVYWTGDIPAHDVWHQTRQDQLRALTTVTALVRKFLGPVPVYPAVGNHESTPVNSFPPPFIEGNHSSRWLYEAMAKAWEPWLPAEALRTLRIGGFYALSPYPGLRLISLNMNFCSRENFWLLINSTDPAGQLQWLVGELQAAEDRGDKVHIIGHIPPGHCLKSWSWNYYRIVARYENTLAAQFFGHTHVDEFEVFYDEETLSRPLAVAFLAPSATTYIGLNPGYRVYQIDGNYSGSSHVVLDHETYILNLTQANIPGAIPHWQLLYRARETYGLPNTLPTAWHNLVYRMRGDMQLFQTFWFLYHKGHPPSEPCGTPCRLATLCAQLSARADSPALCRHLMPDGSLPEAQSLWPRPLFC
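Human placenta-derived ASM enzyme was preincubated with compound for 10 minutes at room temperature, then given fluorogenic substrate HMU-PC0 (9 uM final) for 60 minutes at 37 °C; a pH 10 stop preceded fluorescence reading at Ex 386/Em 447 nm.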
TDP1 cell CPT: DT40-hTDP1 cell growth loss with CPT; chicken DT40 Tdp1-/-;hTDP1 cells + 20 nM CPT, ATP luminescence, 48 h; Potency, µM (top dose mostly 46.2 µM), without a hit: top-dose activity change, negative = growth inhibition, most hits filed as inhibitors; actives 12% (n = 420,000); also: potency is read from the fitted curve at half-maximal effect; % is scaled to controls: 0 for no effect and ±100 for the full control effect; nearly all actives have a fitted effect of over 55% in size
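Cell growth measured by CellTiter-Glo luminescence after a minimum 48 h, 37 C compound exposure with 20 nM CPT in Tdp1-knockout DT40 cells stably expressing hTDP1, seeded 400/well; qHTS titration format.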
IL-1B inflam inh: inflammasome signaling inhibition, IL-1 beta readout; actives 4.7% (n = 360,000); activity change, % at 57.5 µM; THP-1 LPS/ATP IL-1B secretion, AlphaLISA, 16 h; active compounds read low; AID 743279; in the data active = activity change below about -50%; inconclusive = mostly about -30% to -49%; also: % is scaled to controls: 0 for no effect and ±100 for the full control effect
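Secreted IL-1B measured by AlphaLISA bead assay after 16 h compound exposure of THP-1 cells; compounds (final up to 57.5 uM) added 1 h before LPS (250 ng/mL) and ATP (1.25 mM) stimulation; lower signal means less secretion.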
TGFb SMAD3 inh: inhibitors of TGF-b signaling; HepG2 CAGA-GFP TGF-b/SMAD3 reporter, GFP fluorescence, 18 h; TGF-beta stimulated, 500 pg/mL final; Potency, µM (titrated, usually from 46.1 µM), for the others: at the highest dose activity, negative = inhibition, most hits filed as inhibitors; actives 1.2% (n = 410,000); AID 588855; also: potency is read from the fitted curve at half-maximal effect; % is scaled to controls: 0 for no effect and ±100 for the full control effect; nearly all actives have a fitted effect of over 65% in size
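Read-out: total well GFP (ex488/em500-530) summed from mean per-cell fluorescence. Cells: HEPG2 CAGA-GFP, 1% FBS DMEM, 18 h at 37 degrees C with 500 pg/mL final TGF-beta. Unstimulated wells served as the full-inhibition control; stimulated DMSO wells = 0%.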
HepG2 viability: HepG2 cytotoxicity, counter-screen for TGF-b inhibitors | actives 0.76% (n = 410,000) | Potency, µM (highest dose often 46.1 µM), for the others: top-dose activity change, negative = cytotoxicity, most hits filed as cytotoxic | HepG2 CAGA-GFP viability, ATP luminescence, 18 h; also: potency is read from the fitted curve at half-maximal effect
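CellTiter-Glo luminescence gave cytotoxicity after 18 hours at 37 degrees C. The cells were HepG2 CAGA-GFP in 1% FBS DMEM, stimulated with 500 pg/mL TGF-beta after compound addition. %Activity was normalised to no-cell wells (complete cell-killing) and DMSO (no toxicity), and curves were fitted and classified.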
TDP1 cell noCPT: qHTS for Inhibitors of human tyrosyl-DNA phosphodiesterase 1 (TDP1): qHTS in cells in absence of CPT; DT40 Tdp1-/- hTDP1 cells, no CPT, ATP luminescence, 48 h; AID 686978, 2013; Potency, µM (highest dose often 46.2 µM), inactives show at the highest dose activity change, negative = growth inhibition, usual class: inhibitors; actives 15% (n = 420,000); also: potency is read from the fitted curve at half-maximal effect; % is scaled to controls: 0 for no effect and ±100 for the full control effect; nearly all actives have a fitted effect of over 55% in size
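DT40 Tdp1-/-;hTDP1 cells, no CPT (DMSO vehicle only), 400 cells/well; compounds pin-transferred; ≥48 hr, 37 °C; CellTiter-Glo 30 min RT dark, luminescence read.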
* = called active by the depositor; ? = inconclusive; / = not tested or not shown; ! = a repeat was not active. In the library only some 19% were active in any assay of this set; here they are far more common. Unless noted, calls follow the shape of the dose curve; as a rule, active = well fitted curve in the direction sought with a large enough effect; inconclusive = small, poorly fitted or top-dose-only effect, or another doubt; inactive = no such curve, though single readings can be large; an effect the other way counts as inactive or inconclusive.

SMILES	ASM inhibitor	TDP1 cell CPT	IL-1B inflam inh	TGFb SMAD3 inh	HepG2 viability	TDP1 cell noCPT
COc1ccccc1N1CCN(C(=O)CCC(=O)Nc2nnc(C(C)C)s2)CC1	6%	-23%	18	4%	6%	8%
CC(c1nnc(SCC(=O)N(C)C2CCS(=O)(=O)C2)n1-c1ccccc1)N(C)C (stereo not given)	-1%	-7%	-3	2%	5%	-1%
COc1ccc(-c2cc(C3CCN(CC(O)C(F)(F)F)CC3)[nH]n2)cc1 (stereo not given)	2%	?	-11	-19%	-34%	?
CCOc1cc(CNc2ccc(N(C)C)cc2)cc(Br)c1OCC(=O)NC(C)(C)C	4%	18µM*	-11	?	-32%	21µM*
C=C1CCC[C@]2(C)C[C@H]3OC(=O)C(CN(Cc4ccc(OC)c(OC)c4)CC(C)O)[C@H]3CC12 (stereo not given in full)	4%	?	-98*	?	-116%	18µM*
CCCN1CCN(CCCNC(=S)Nc2ccc3nc(N4CCN(CC)CC4)cc(C)c3c2)CC1	98%	?	-13	-3%	-26%	?
O=C(/C=C/c1ccccc1[N+](=O)[O-])c1ccc(F)cc1	3%	13µM*	?	-9%	-7%	18µM*
CC(C)(C)n1nnnc1C(c1ccccc1)N1CCN(C(=O)C2CCCO2)CC1 (stereo not given)	/	9%	23	/	/	-2%
CCOC(=O)N(NC(=O)C(O)(c1ccccc1)c1ccccc1)c1ccccc1	6%	-19%	-6	?	3%	26µM*
COc1ccc(NC(=O)Nc2nnc(C)s2)cc1	/	9%	/	-1%	-3%	0%
O=C(O)c1ccccc1C(=O)c1cccc2c(Br)cccc12	-1%	-12%	17	-10%	16%	-16%
CCn1cc(C(=O)NN)c(=O)c2cc(F)c(N3CCOCC3)cc21	-1%	6%	8	?	1%	-29%
CCOC(Cn1c(-c2ccc(OC)cc2)nc2ccccc21)OCC	0%	23µM*	-5	0%	-63%	16µM*
Cc1ccc(C)c(C(=O)N(Cc2nc(-c3ccc(Cl)cc3)no2)C(C)C)c1	-12%	?	-8	10µM*	-17%	18µM*
O=C(Nc1ccccc1)C1=C(c2ccccc2)S(=O)(=O)CCS1(=O)=O	1%	0.058µM*	-95*	2.5µM*	2.5µM*	0.026µM*
COc1cccc(C(=O)N2c3ccccc3Sc3ccccc32)c1	-2%	12µM*	-11	?	-27%	16µM*
CN(CC(=O)Nc1ccccc1Cl)C(=O)c1cccc(S(=O)(=O)N2CCN(c3ccccc3)CC2)c1	/	?	-20	?	-20%	?
O=C(NC(=S)Nc1cccc(CO)c1)c1ccc(-c2ccccc2)cc1	-6%	23µM*	-10	?	-35%	13µM*
CCOc1ccc(S(=O)(=O)Nc2ccc(-c3ccc(N4CCCC4)nn3)cc2)cc1	/	2%	/	-11%	-3%	-13%
CC[C@@H]1CCCCc2ccccc2[C@@H](C(=O)C[C@@H](O)CC(C)=O)OC1=O	3%	-14%	-8	-32%	-23%	-19%
COC(=O)c1sc(NC(=O)c2ccc(Cn3cc(Cl)cn3)o2)c(C#N)c1C	0%	16µM*	16	-8%	-45%	?
COc1cccc(Nc2nc(C(N)Cc3ccc(Cl)cc3)cs2)n1 (stereo not given)	/	6.5µM*	-67*	?	-73%	6.5µM*
CCn1c(NCc2ccco2)nc2c1c(=O)n(C)c(=O)n2C	-1%	?	-4	0%	-3%	12µM*
Cc1ccc(-n2ncc3c(=O)n(CC(=O)N4CCCc5ccccc54)cnc32)cc1C	-9%	?	-24	?	-6%	16µM*
CS(=O)c1ccccc1O (stereo not given)	1%	22%	26	-1%	3%	17%
SMILES	ASM inhibitor	TDP1 cell CPT	IL-1B inflam inh	TGFb SMAD3 inh	HepG2 viability	TDP1 cell noCPT
CC1=Nc2ccc(C)c3nc(C)cc(c23)N1c1ccc(C)cc1	12%	?	0	22%	-21%	16µM*
COc1ccc(C(C#N)=C2C=CC(=NO)C(C)=C2Cl)cc1	?	10µM*	-82*	?	-29%	7.3µM*
O=C(COC(=O)c1ccc(O)cc1)Nc1ccc(OC(F)F)cc1	-3%	?	36	21%	-5%	16µM*
COc1ccc(CC(NC(C)=O)C(=O)NC2CCN(S(=O)(=O)c3ccc(NC(C)=O)cc3)CC2)c(OC)c1 (stereo not given)	2%	26%	-17	5%	-1%	-5%
CC(C)Oc1ccc(CN2CCC(n3nccc3NC(=O)CCc3ccccc3)CC2)cc1	3%	?	0	?	-19%	?
Cc1cc(C)n(Cc2ccc(C(=O)Nc3ccc(Br)cc3C)o2)n1	-5%	-22%	-60*	0%	-3%	?
CCOC(=O)C1CCN(C(=O)Cn2ncc3c4ccccc4n(Cc4ccc(F)cc4)c3c2=O)CC1	/	3.3µM*	/	?	-21%	1.8µM*
COc1ccc(CNC(=O)C(C#N)c2nc3ccccc3nc2N2CCN(C)CC2)cc1 (stereo not given)	-8%	?	-52*	-6%	-10%	-29%
NC(=O)c1ccccc1Nc1nc(NCCO)nc(N2CCCC2)n1	197%	/	/	-16%	-4%	/
Cc1ccc(C(=O)NCc2ccccc2)cc1Br	2%	-7%	-11	-17%	-22%	-8%
Cc1ccc(NC(=O)Cn2cc(S(=O)(=O)NC(C)C)c(S(=O)(=O)NC(C)C)c2)cc1Cl	/	?	/	?	-100%	-87%
Cc1ccccc1OCC(=O)Nc1ccc2c(c1)OCCO2	3%	-21%	0	7%	11%	?
